Source: PubChem BioAssay (NCATS)

Assay: qHTS profiling of the MIPE4 collection as inhibitors of Plasmodium falciparum (DD2) proliferation (Rep 2) (AID 743346)
Conditions: P. falciparum Dd2 in erythrocytes, SYBR Green DNA, 72 h; at 28.5 µM unless noted
Procedure, shortened: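 Parasite DNA was quantified by SYBR Green I fluorescence (ex 485, em 535 nm) after overnight lysis in saponin/Triton buffer at room temperature. Cultures at 0.3% parasitemia and 2.5% hematocrit were first exposed to compound for 72 h at 37 C; signals were normalised to artemisinin (0.29 uM) and vehicle wells.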

| Structure (SMILES) | parasite growth, % of control (lower = inhibition) |
| --- | --- |
| Nc1nc(=O)n([C@H]2C[C@H](O)[C@@H](CO)O2)cc1F | 85.7% |
| N#Cc1c(C2CCNCC2)cc(-c2c(O)cccc2OCC2CC2)nc1N | 15.7% |
| Oc1cc2c(cc1O)C1c3ccc(O)c(O)c3OCC1(O)C2 (centres undefined) | 15.2% |
| CN[C@@H]1C[C@H]2O[C@@](C)([C@H]1OC)n1c3ccccc3c3c4c(c5c6ccccc6n2c5c31)C(=O)N[C@H]4O | 14.9% |
| NC(=O)Nc1cc(-c2ccc(CN3CCOCC3)cc2)sc1C(N)=O | 33% |
| FC(F)(F)c1ccc(Nc2nc3ccc(Oc4ccnc(-c5ncc(C(F)(F)F)[nH]5)c4)cc3[nH]2)cc1 | 15.3% |
| COC(=O)[C@@H]1CC2=CC(=O)CC[C@]2(C)[C@@]23O[C@@H]2C[C@@]2(C)[C@H](CC[C@@]24CCC(=O)O4)[C@@H]13 | 61.4% |
| COc1ccc(S(=O)(=O)Nc2cc(-c3c(O)ccc4ccccc34)c(O)c3ccccc23)cc1 | 23.7% |
| Cc1cc(C(=O)NOCCO)c(Nc2ccc(I)cc2F)n(C)c1=O | 84.7% |
| CC(C)(C)[C@H](NC(=O)c1ccc(N)c(Cl)c1)C(=O)N1CCC[C@@H]1C(=O)N[C@H](C#N)CC(=O)O | 108% [at 3.19 µM] |
| O=C1NCCc2[nH]c(-c3ccncc3)cc21 | 17.3% |
| COc1ccnc2[nH]cc(C(=O)C(=O)N3CCN(C(=O)c4ccccc4)C[C@@H]3C)c12 | 86.4% |
| CCC[C@H]1C[C@H](C(=O)N[C@@H]([C@@H]2O[C@@H](SC)[C@@H](O)[C@@H](O)[C@@H]2O)[C@H](C)Cl)N(C)C1 | 24.6% |
| CC(C)(O)CC[C@@H](O)[C@](C)(O)[C@H]1CC[C@@]2(O)C3=CC(=O)[C@@H]4C[C@@H](O)[C@@H](O)C[C@]4(C)[C@@H]3CC[C@]12C | 122% |
| CC(C)C[C@H](NC(=O)[C@@H](NC(=O)c1cccc(-c2ccccc2)n1)[C@@H](C)O)B(O)O | 7.67% |
| CON=C(C(=O)N[C@@H]1C(=O)N2C(C(=O)O)=C(CSC(=O)c3ccco3)CS[C@H]12)c1csc(N)n1 | 71% |
| CCN(C(=O)c1c(O)c2c(Cl)cccc2n(C)c1=O)c1ccccc1 | 78.3% |
| C[C@H]1[C@@H](OC(=O)CCC(=O)O)O[C@@H]2O[C@@]3(C)CC[C@@H]4[C@H](C)CC[C@@H]1[C@@]24OO3 | 10.6% |
| Cn1cc(C[C@@H](N)C(=O)O)c2ccccc21 | 107% [at 9.64 µM] |
| COc1cc([C@@H]2c3cc4c(cc3[C@@H](O[C@@H]3O[C@@H]5CO[C@@H](c6cccs6)O[C@@H]5[C@H](O)[C@@H]3O)[C@H]3COC(=O)[C@H]23)OCO4)cc(OC)c1O | 9.32% |
| Cc1coc2c1C(=O)C(=O)c1c-2ccc2c(C)cccc12 | 15.4% |
| C=C(C)[C@@H]1CC[C@]2(C)CC[C@]3(C)[C@H](CC[C@@H]4[C@@]5(C)CC[C@H](O)C(C)(C)[C@H]5CC[C@]43C)[C@@H]12 | 73.8% |
| CC(=O)N[C@@H]1[C@H](O[C@@H]2c3ccc(c(Cl)c3)Oc3cc4cc(c3O[C@H]3O[C@H](CO)[C@@H](O)[C@H](O)[C@H]3NC(=O)CCCCCCCC(C)C)Oc3ccc(cc3Cl)C[C@H]3NC(=O)[C@H](N)c5ccc(O)c(c5)Oc5cc(O)cc(c5)[C@H](NC3=O)C(=O)N[C@H]4C(=O)N[C@H]3C(=O)N[C@@H]2C(=O)N[C@@H](C(=O)O)c2cc(O)cc(O[C@H]4O[C@H](CO)[C@@H](O)[C@H](O)[C@H]4O)c2-c2cc3ccc2O)O[C@H](CO)[C@@H](O)[C@@H]1O | 159% |
| CC(=O)NCC(=O)N1[C@H]2CC[C@H]1c1cc(Nc3ncc(C(F)(F)F)c(NC4CCC4)n3)ccc12 | 12.7% |
| CN1C(C(=O)Nc2ccccn2)=C(O)c2sc(Cl)cc2S1(=O)=O | 50.9% |
| CCOC(=O)N1CCN([N+]([O-])=NOc2ccc([N+](=O)[O-])cc2C#N)CC1 | 17.1% |
| O=C1NC(O)CCN1[C@@H]1O[C@H](CO)[C@H](O)[C@H]1O (some centres undefined) | 109% |
| CC(C)(O)[C@H]1CC[C@@](C)([C@H]2[C@@H](O)C[C@@]3(C)[C@@H]4C[C@H](O[C@@H]5O[C@H](CO)[C@@H](O)[C@H](O)[C@@H]5O)[C@H]5C(C)(C)[C@@H](O[C@@H]6OC[C@@H](O)[C@H](O)[C@@H]6O)CC[C@@]56C[C@@]46CC[C@]23C)O1 | 89.1% |
| C[C@@H]1CC[C@@]2(OC1)OC1CC3C4CC=C5CC(O)CCC5(C)C4CCC3(C)C1[C@@H]2C (some centres undefined) | 64.4% |
